Screening results as filed in PubChem.
Only a selection was taken, and hits are over-represented in it overall.
MARV entry inh – blocks Marburg virus binding to or entry into cells; Marburg virus pseudotyped entry inhibition, cell reporter; AID 540276; Potency, µM (titrated, usually from 37.8 µM), for the others: at the highest dose activity change, negative = inhibition, hits mostly inhibitors; actives 1.8% (n = 300,000); calls by dose curve; tested in HEK293 cells; further: potency means the concentration at half of the fitted maximal effect; on the % scale 0 is the no-effect control and ±100 the full control effect
Shiga inhibitor – Shiga toxin inhibition; actives 9.2% (n = 290,000); inhibition, % at 38.7 µM; Vero cells, Shiga toxin protein synthesis inhibition reporter; in the data active means inhibition mostly above about 28%, no sharp cut-off; inactive means mostly below about 43%; further: 0% is about no effect
Lassa entry inh – blocks Lassa virus binding to or entry into cells | Lassa virus pseudotype entry inhibition, cell reporter | Potency, µM (highest dose often 37.9 µM), without a hit: at the highest dose activity change, negative = inhibition, usual class: inhibitors | actives 1.2% (n = 300,000); calls by dose curve; tested in HEK293 cells; further: potency means the concentration at half of the fitted maximal effect; on the % scale 0 is the no-effect control and ±100 the full control effect; nearly all actives have a fitted effect of over 50% in size
Vaccinia mCherry – vaccinia inhibition (mCherry reporter); Potency, µM (series often up to 36.5 µM), without a hit: at the highest dose activity change, negative = inhibition, hits mostly inhibitors; Vaccinia virus mCherry reporter infection, fluorescence; actives 0.63% (n = 310,000); calls by dose curve; tested in A549 cells; further: potency means the concentration at half of the fitted maximal effect; on the % scale 0 is the no-effect control and ±100 the full control effect; nearly all actives have a fitted effect of over 35% in size
CHX counter – counter-screen for Shiga toxin inhibitors: cycloheximide protein synthesis inhibition; cell reporter, cycloheximide protein synthesis inhibition counterscreen; actives 12% (n = 300,000); AID 2314; max response, %; in the data active means max response mostly above about 13%, no sharp cut-off; inactive means mostly below about 14%; further: read at 38.3 µM for the half of the compounds with a filed dose; 0% is about no effect
Vaccinia Venus – vaccinia inhibition (Venus reporter) | Potency, µM (highest dose often 36.5 µM), for the others: at the highest dose activity change, negative = inhibition, usual class: inhibitors | actives 0.46% (n = 330,000) | Vaccinia virus Venus reporter expression, fluorescence; calls by dose curve; tested in A549 cells; further: potency means the concentration at half of the fitted maximal effect; on the % scale 0 is the no-effect control and ±100 the full control effect; nearly all actives have a fitted effect of over 30% in size
* hit, by the source's call; i = inactive; u = inconclusive; x = no result given; + = active, no number; [ ] = dose if it differs, or a comment.

SMILES	MARV entry inh	Shiga inhibitor	Lassa entry inh	Vaccinia mCherry	CHX counter	Vaccinia Venus
O=[N+]([O-])c1ccccc1S(=O)NCc1c(Cl)cccc1Cl (stereo unspecified)	x	x	x	i	x	-7.3%
COc1c(Cl)cccc1-c1cn2ccccc2n1	u	56.6	u	i[7.34 µM]	34.9*	-6.8%[7.34 µM]
NC(N)=NC1=NC(=O)C(Cc2ccccc2)S1 (stereo unspecified)	x	-2.0	x	x	18.7*	x
Nc1ncncc1-c1ccccc1Cl	-11.5%[46.1 µM]	x	1.9%[46.1 µM]	-14.1%	x	6.9%
COc1cccc(-n2c(N)c(-c3nc4ccccc4[nH]3)sc2=S)c1	4.3%[46.1 µM]	20.9	4.4%	-4.5%	12.0	-8.9%
N#Cc1c(/N=C/c2cccs2)sc2c1CCC2	-4.3%	12.3	-5.4%	x	6.5	x
Cc1ccc(C2C=NN(c3ccccc3)C2=O)cc1 (stereo unspecified)	x	28.7*	x	-6.7%	17.8*	-20.1%
CC1CSc2ccccc2NC1=S (stereo unspecified)	0.0%	-1.3	7.9%	x	-1.1	x
COc1ccc(-c2cc(C(F)(F)F)n3nc(C(=O)Nc4cccc(C(F)(F)F)c4)c(Br)c3n2)cc1	x	x	25.1%[46.1 µM]	-8.1%	x	-3.0%
COc1cccc(C(=O)Nc2ccc3[nH]ncc3c2)c1	u	23.3	u	i	24.3*	-10.7%
CCCCN(CC)C(=S)Nc1ccc2nc(N3CCN(C)CC3)cc(C)c2c1	x	28.4	x	x	27.7*	x
CCOc1ncccc1C(=O)Oc1ccc2c(c1)OCO2	0.4%[46.1 µM]	32.8	-17.9%	-4.2%	8.9	-2.7%
CCCc1nnc(NC(=O)c2cc3ccccc3o2)s1	u	40.9	20.5%	-0.4%	13.0*	-3.9%
COc1cc(N=c2c([N+](=O)[O-])nn(-c3ccc4c(c3)OCCO4)n2O)cc(OC)c1	u	18.8*	u	u	29.3*	u
Cc1cccc(N2CCN(C(=O)CC(NC(=O)c3ccccc3Cl)c3ccccc3)CC2)c1C (stereo unspecified)	11.6µM*	-2.6	u	i	0.3	-21.9%
Cc1ccc(/C=N/Nc2ccc(Cl)nn2)cc1	x	44.7*	x	x	13.2*	x
Nc1nc(Nc2cccc(Cl)c2)nc(NCc2ccco2)c1[N+](=O)[O-]	5.62µM*	35.8	u	-29.7%	34.3*	-11.6%
O=S(=O)(Nc1ccc(Cl)cc1)c1ccc(N2CCOCC2)c(NC(=S)NCCN2CCOCC2)c1	7.3%[46.1 µM]	18.3	u	-8.3%	6.9	-12.3%
Nc1nonc1NN=C1CCCCC1	-2.1%	77.4	x	x	12.2*	x
CC(=O)OC[C@]12CCC(C)=C[C@H]1O[C@@H]1[C@H](O)[C@@H](OC(C)=O)[C@@]2(C)[C@]12CO2	x	-28.1	x	u	-10.7	3.16µM*
COC(=O)CNC(=O)COC(=O)/C=C/c1ccc(F)cc1	-18.1%[46.1 µM]	-1.9	x	-21.8%	-2.1	-22.3%
CC1(C)CC(NC(=O)c2cc(COc3cccc(C(F)(F)F)c3)on2)CCO1 (stereo unspecified)	x	48.1*	x	x	29.1*	x
CN1CCN(C(=O)c2ccc3c(c2)N(Cc2c(F)cccc2Cl)C(=O)c2ccccc2S3)CC1	u	x	-13.8%[46.1 µM]	-10.7%	x	-16.4%
O=C(Nc1ccc(Cl)c([N+](=O)[O-])c1)Nc1nc2ccccc2s1	x	21.5	x	x	3.6	x
CCOC(=O)c1c(-c2ccc(OC)cc2)oc2cc(Br)c(O)cc12	x	-16.1	x	x	-5.7	x
SMILES	MARV entry inh	Shiga inhibitor	Lassa entry inh	Vaccinia mCherry	CHX counter	Vaccinia Venus
CCN(CC(=O)Nc1c(F)cccc1F)C(=O)Cc1ccc(S(=O)(=O)N2CCOCC2)s1	-13.9%	x	14.3%	-7.4%	x	-4.2%
CCCOC1CCCN(C(=O)CCc2nnc(Cc3cccc(C)c3)o2)C1 (stereo unspecified)	u	94.8*	7.0%[46.1 µM]	i	47.3*	-7.3%
CC(/C=N/NC(=O)c1c(Br)cnn1C)=C\c1ccccc1	1.7%	47.0*	16.8%	-6.1%	25.1*	-22.1%
O=C(CCc1nnc2n(Cc3ccc(Cl)cc3)c(=O)c3ccccc3n12)NCCN1CCCC1	10µM*	-2.1	u	-8.0%	-3.4	u
O=C(Nc1ccc2nn(-c3ccccc3)nc2c1)c1ccc2c(c1)OCO2	-2.1%	-11.8	-18.9%	x	-1.0	x
Cc1c(C(=O)OCCOc2ccccc2)[nH]c2c1C(=O)CC(c1ccc(C(C)(C)C)cc1)C2 (stereo unspecified)	6.2%[46.1 µM]	x	-18.0%[46.1 µM]	-8.0%	x	-15.8%
COc1cccc2c1OC1(C)CC2NC(=O)N1c1cccc(C(=O)Nc2ccc3c(c2)OCCO3)c1 (stereo unspecified)	1.1%	93.4*	-0.7%	-5.3%	32.5*	-18.6%
Cc1c(NC(=O)C(C)OC(=O)CC2Sc3ccccc3NC2=O)c(=O)n(-c2ccccc2)n1C (stereo unspecified)	5.2%	25.3	0.9%	x	13.2*	x
CC(C)CC(=O)Nc1ccc(-c2cn3cccnc3n2)cc1	-2.8%	87.9*	x	x	29.0*	x
CCc1ccc(C(=O)NCc2ccc(Cl)cc2)cc1	u	36.6	4.1%	-8.1%	15.0*	-8.5%
O=C(NCC1CCCO1)c1cc(-c2ccccc2F)no1 (stereo unspecified)	x	91.0*	x	x	29.1*	x
CN(C)CCCNC(=O)C[C@H]1C[C@H](C(=O)N2CCCCC2)[C@@]2(CCc3ccccc3)c3[nH]c4ccc(Cl)cc4c3CCN2C1=O	x	x	x	12.6µM*	x	14.1µM*
COc1ccccc1-c1cncnc1NCc1cccc(C)c1	x	x	x	5.8%	x	2.1%
CC(C)CN(C(=O)CN1CCN(c2ccc(O)cc2)CC1)c1c(N)n(CC(C)C)c(=O)[nH]c1=O	u	9.2	14.5%	-12.3%	-2.1	6.7%
Cc1c(C(=O)NCC2COc3ccccc3O2)oc2ccc(S(=O)(=O)N3CCOCC3)cc12 (stereo unspecified)	u	-8.3	u	6.2%	-2.1	1.5%
COCc1nnc(NC(=O)c2ccc(Cl)cc2[N+](=O)[O-])s1	-3.3%	10.6	17.5%	i	0.6	-9.1%
O=C(N/N=C/c1ccc(F)cc1)c1cccc(NC(=O)c2ccccc2Cl)c1	u	36.4*	1.5%[46.1 µM]	-5.5%	20.5*	5.7%
C=CCOC(=O)N[C@H](/C(C(=O)OC)=C(\C)NCc1ccccc1)c1cccc(OC)c1	-13.4%[14.2 µM]	x	x	x	x	x
CCOC(=O)OC(C)OC(=O)C1N2C(=O)C(NC(=O)C(N)c3ccccc3)C2SC1(C)C (stereo unspecified)	x	x	x	-2.7%	x	0.0%
Cc1sc2ncn(CC(=O)Nc3ccc(F)cc3Cl)c(=O)c2c1S(=O)(=O)N1CCN(c2ncccn2)CC1	-21.4%[46.1 µM]	x	-14.7%[46.1 µM]	1.8%	x	-5.2%
Cn1c(COc2ccc(C(=O)O)cc2)nc2ccccc21	x	-5.8	x	x	-5.1	x
